According to the supplement of paper PMC12350171:
Counter-ions that a name gives are not always drawn.

Assays:
Experiment in all cases: growth AUC normalised to DMSO control (median) (fraction of control); higher = less growth inhibition, active = hit call of the paper
Conditions in all cases: 20 µM;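 active = normalised median growth AUC below 0.1 of DMSO control; inactive = AUC 0.1 or higher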
P. vulgatus RND KO = system: P. vulgatus RND KO
How it was run: (§1)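 For normalised area under the curve, growth curves were truncated at entry into stationary phase, integrated by the trapezoidal rule and divided against vehicle wells on the same plate. The curves came from strains passaged twice overnight without oxygen and then grown in mGAM in 96-well plates at a starting OD578 of 0.01. Each well held an approved-drug library compound at 20 μM with 1% DMSO, and OD578 was read hourly for 24 h in an anaerobic incubator. Values are medians of three biological replicates.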

P. vulgatus WT = system: P. vulgatus WT
How it was run: as §1

[1] = system: S. enterica typhimurium WT
How it was run: as §1

[2] = system: S. enterica typhimurium tolC KO
How it was run: as §1
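Note: active when median AUC fell below 0.1.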

SMILES	growth AUC normalised to DMSO control (P. vulgatus RND KO)	growth AUC normalised to DMSO control (P. vulgatus WT)	growth AUC normalised to DMSO control [1]	growth AUC normalised to DMSO control [2]
N#Cc1cc(NC(=O)C(=O)O)c(Cl)c(NC(=O)C(=O)O)c1 [Lodoxamide]	1 (inactive)	1.04 (inactive)	1 (inactive)	1.01 (inactive)
Cn1c([N+](=O)[O-])cnc1COC(N)=O [Ronidazole]	0.0102 (active)	0.00777 (active)	0.999 (inactive)	0.923 (inactive)
Oc1cc(O)c2c(c1)O[C@H](c1ccc(O)c(O)c1)[C@@H](O)C2 [Cianidanol]	1 (inactive)	1.01 (inactive)	1.01 (inactive)	0.994 (inactive)
COc1cccc(CCc2ccccc2OCC(CN(C)C)OC(=O)CCC(=O)O)c1 (configuration not stated) [Sarpogrelate hydrochloride]	1.03 (inactive)	1.05 (inactive)	1 (inactive)	0.988 (inactive)
CN1CCC(=C2c3ccccc3CCc3cccnc32)CC1 [Azatadine maleate]	0.998 (inactive)	0.987 (inactive)	1 (inactive)	0.993 (inactive)
COc1ccc(C(=O)CC(=O)c2ccc(C(C)(C)C)cc2)cc1 [Avobenzone]	0.939 (inactive)	0.911 (inactive)	0.992 (inactive)	0.976 (inactive)
CC(C)(C)NC(=O)[C@@H]1CN(Cc2cccnc2)CCN1C[C@@H](O)C[C@@H](Cc1ccccc1)C(=O)N[C@H]1c2ccccc2C[C@H]1O [Indinavir sulfate]	1 (inactive)	0.984 (inactive)	0.997 (inactive)	0.994 (inactive)
CN1c2cc(O)c(N=NC(N)=O)cc2CC1S(=O)(=O)O (configuration not stated) [Carbazochrome sodium sulfonate]	1.01 (inactive)	1 (inactive)	1 (inactive)	0.993 (inactive)
COc1ccc(C(=O)c2ccc(C)cc2)c(O)c1 [Mexenone]	0.999 (inactive)	1 (inactive)	1 (inactive)	0.931 (inactive)
COc1ccc(CN2CCN(C(c3ccc(F)cc3)c3ccc(F)cc3)CC2)c(OC)c1OC [Lomerizine dihydrochloride]	0.997 (inactive)	0.986 (inactive)	1.01 (inactive)	0.978 (inactive)
N#Cc1ccc(Oc2ccc3c(c2)COB3O)cc1 [Crisaborole]	1 (inactive)	1.02 (inactive)	1.01 (inactive)	1.02 (inactive)
CCCCc1oc2ccc(NS(C)(=O)=O)cc2c1C(=O)c1ccc(OCCCN(CCCC)CCCC)cc1 [Dronedarone hydrochloride]	1.01 (inactive)	1.03 (inactive)	1 (inactive)	1 (inactive)
CCC(C)(C)c1ccc(CC(C)CN2C[C@@H](C)O[C@@H](C)C2)cc1 (some centres not stated) [Amorolfine hydrochloride]	1.01 (inactive)	1.03 (inactive)	1.01 (inactive)	0.963 (inactive)
CCOC(=O)Nc1ccc(NCc2ccc(F)cc2)nc1N [Flupirtine]	1.08 (inactive)	1.05 (inactive)	1 (inactive)	0.979 (inactive)
CO[C@@]12[C@H](COC(N)=O)C3=C(C(=O)C(C)=C(N)C3=O)N1C[C@@H]1N[C@@H]12 [Mitomycin C]	0.0125 (active)	0.013 (active)	0.196 (inactive)	0.00599 (active)
O=C(Oc1ccccc1)c1ccccc1O [Phenyl salicylate]	1.03 (inactive)	1.06 (inactive)	1.01 (inactive)	0.975 (inactive)
N[C@@H](C(=O)N[C@@H]1C(=O)N2C(C(=O)O)=C(Cl)CC[C@H]12)c1ccccc1 [Loracarbef]	0.00871 (active)	0.00996 (active)	0.018 (active)	0.0264 (active)
Cn1nnnc1SCC1=C(C(=O)O)N2C(=O)[C@@H](NC(=O)[C@H](O)c3ccccc3)[C@H]2SC1 [Cefamandole sodium salt]	0.204 (inactive)	–	0.0103 (active)	0.00496 (active)
CC(=O)[C@@]12O[C@](C)(c3ccccc3)O[C@@H]1C[C@H]1[C@@H]3CCC4=CC(=O)CC[C@]4(C)[C@H]3CC[C@@]12C [Algestone acetophenide]	0.955 (inactive)	0.983 (inactive)	1 (inactive)	0.993 (inactive)
Cc1nc(C)c(Cl)c(O)c1Cl [Clopidol]	1.01 (inactive)	0.991 (inactive)	1.01 (inactive)	0.983 (inactive)
CC(C)C[C@H](NC(=O)[C@@H](O)[C@H](N)Cc1ccccc1)C(=O)O [Ubenimex]	0.448 (inactive)	0.535 (inactive)	1 (inactive)	0.992 (inactive)
CCCNC(C)(C)C(=O)Nc1ccccc1C [Quatacaine]	1.01 (inactive)	1.03 (inactive)	1 (inactive)	0.975 (inactive)
CC1(C)S[C@@H]2[C@H](NC(=O)C(C(=O)O)c3ccccc3)C(=O)N2[C@H]1C(=O)O (some centres not stated) [Carbenicillin disodium salt]	0.0099 (active)	0.00958 (active)	0.0868 (active)	0.00344 (active)
CO/N=C(\C(=O)N[C@@H]1C(=O)N2C(C(=O)OCOC(=O)C(C)(C)C)=C(/C=C\c3scnc3C)CS[C@H]12)c1csc(N)n1 [Cefditoren Pivoxil]	–	–	0.905 (inactive)	0.387 (inactive)
CO/N=C(\C(=O)N[C@@H]1C(=O)N2C(C(=O)OC(C)OC(C)=O)=C(COC(N)=O)CS[C@H]12)c1ccco1 (some centres not stated) [Cefuroxime axetil]	–	0.664 (inactive)	1.1 (inactive)	–
CC(C)Nc1cccnc1N1CCN(C(=O)c2cc3cc(NS(C)(=O)=O)ccc3[nH]2)CC1 [Delavirdine]	1.02 (inactive)	1.07 (inactive)	1.02 (inactive)	0.98 (inactive)
O=S(=O)(c1cccc2cnccc12)N1CCCNCC1 [Fasudil Hydrochloride]	1 (inactive)	1 (inactive)	1 (inactive)	1.01 (inactive)
CCOC(=O)O[C@]1(C(=O)OCCl)CC[C@H]2[C@@H]3CCC4=CC(=O)C=C[C@]4(C)[C@H]3[C@@H](O)C[C@@]21C [Loteprednol etabonate]	0.853 (inactive)	0.862 (inactive)	1.01 (inactive)	0.953 (inactive)
COc1cccc(OC)c1C(=O)N[C@@H]1C(=O)N2[C@@H]1SC(C)(C)[C@@H]2C(=O)O [Methicillin sodium]	–	0.708 (inactive)	0.99 (inactive)	0.482 (inactive)
COCC1=C(C(=O)OC(C)OC(=O)OC(C)C)N2C(=O)[C@@H](NC(=O)/C(=N\OC)c3csc(N)n3)[C@H]2SC1 (some centres not stated) [Cefpodoxime proxetil]	–	–	0.853 (inactive)	0.338 (inactive)
